# System: PPARg:RXRa (NR concentration 180 nM, RXRa partner concentration 90 nM)
# Test: PBM binding z-score (relative to random genomic background probes); higher = stronger binding; sequences stand for … in GC…GCGATTGACAGCGTAGAATGAAGG
# Summary of the method: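 Probes were double-stranded and carried 34-nt variable regions with direct-repeat seeds, single-nucleotide variants, half-site ablations and random human genomic background sequences, printed on custom Agilent 4×180K protein-binding microarrays. Arrays were incubated 1 h with ligand-free nuclear receptor dimers in PBS pH 7.4, 2% milk, 0.02% Triton X-100, 1 mM DTT, 0.2 mg/mL BSA and 0.4 mg/ml salmon testes DNA. Antibodies against each partner (one per run) detected binding, and scanned fluorescence was regression-normalized. Binding z-scores use the random background probes as reference.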
row,Sequence,PBM binding z-score
1,TCATATAGGCAAAAGGTGAAAGTCGGTGTGGTAA,7.39
2,ATATGTAGGTTAGCTGGGGTCATTCAGACTAGGC,5.66
3,GCAACGAGGGCAAAGTTGATAGCATCTGTCGACG,5.92
4,CCTTACGGGTCGCTCCAGGTTATAGCATCGGAGT,0.136
5,ATGTCTAGGTAAGACTCAGTTCAGTGAAGAACGC,0.0566
6,GATTCAGGGTCAAGGCCAGAGTACGCGTATTGAT,6.43
7,CGTCAAAGCTCAAGGTAACGTAACAGAAAGCAGC,0.521
8,CCTATTAGTTGACCACAAGGGCAACCGAAGCTCG,0.53
9,ATATGTAGCTTAGCTGGGGTCATTCAGACTAGGC,1.15
10,CTACCAAGGTGAACAAGCTCGTTGATTACTATTC,0.332
11,CTCGAAAGGTCGTGCTCAGGTGACTATACCAAAC,2.84
12,CGAACTAGGTCAAGAACAGTGAATCTCCGCACGC,6.53
13,ACTATTAGGTGACTTAGGGCAACCGATACGACGC,1.85
14,TAGCCTAGGTCAAGGGCCAGTATACCACGCGAAC,4.52
15,ACTTACGGGTCAACGAGGTTATTGCACGCGTATA,5.89
16,CGTCAAAGTTCAAGGTAACGTTACAGAAAGCAGC,4.55
17,CAATCTAGGTCACCGGAAGGTCAAAGTCCGCATG,10
18,CCGAGTGGGGCAAAGGTTACCATACTCAGTACGA,11
19,AATAGAGGGTCACTAGGCCAGAGTAGGTACGAAT,6.44
20,ACCTCTAGGTAACCAAGTTCAGTGAATGCCGAAC,0.296
21,CGTCAAAGTTCAAGGTAACGTGACAGAAAGCAGC,4.02
22,TCTCGGAGGACACGAAGGTCAGAGCTTTCCAGAG,0.444

# Source: the supplement of paper PMC6555819
